In PubChem BioAssay (NCI):
Compounds without any hit were thinned out: in the full panel of roughly 79,000, 15% have a hit. Activity calls are given as the source filed them. No stated cut-off is given here; in the data, active means growth inhibition above about 70%; inactive means the rest.

Assays:
[1] = NCI Yeast Anticancer Drug Screen. Data for the rad52 strain (AID 147);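 further: 0% = growth of vehicle-treated control cultures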; conditions: S. cerevisiae rad52 mutant growth inhibition, active compounds read high
Method in brief: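 Genetically altered yeast (DNA damage repair defect) treated with compound; inhibition calculated relative to vehicle.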

[2] = NCI Yeast Anticancer Drug Screen. Data for the wt1 strain (AID 149);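 further: 0% = growth of vehicle-treated wt1 cultures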; conditions: S. cerevisiae wt1 strain (SPY 50644) growth inhibition, active compounds read high
Method in brief: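 wt1 strain grown with compound or vehicle; inhibition taken from the growth difference.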

[3] = NCI Yeast Anticancer Drug Screen. Data for the rad50EPP+ strain (AID 151);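 further: 0% = growth of vehicle-treated control cultures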; conditions: S. cerevisiae rad50 mutant strain, active compounds read high
Method in brief: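 Strain rad50EPP+; compound exposure; % growth inhibition vs vehicle.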

[4] = NCI Yeast Anticancer Drug Screen. Data for the mgt1 strain (AID 153); conditions: S. cerevisiae mgt1 mutant growth inhibition, active compounds read high
Method in brief: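 Read-out: yeast growth inhibition vs vehicle control. Strain mgt1, drawn from a panel altered in DNA damage repair or cell cycle control.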

[5] = NCI Yeast Anticancer Drug Screen. Data for the rad50 strain (AID 155);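 further: 0% = growth of vehicle-only cultures of the same strain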; conditions: S. cerevisiae rad50 strain growth inhibition, active compounds read high
Method in brief: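 DNA repair mutant yeast, compound exposure, growth read-out; inhibition is taken relative to vehicle.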

[6] = NCI Yeast Anticancer Drug Screen. Data for the mec2-1 strain (AID 157); conditions: S. cerevisiae mec2-1 strain, active compounds read high
Method in brief: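 Cells of the genetically defined mec2-1 yeast strain are incubated with test compound. Inhibition of growth is calculated against vehicle-treated controls.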

[7] = NCI Yeast Anticancer Drug Screen. Data for the rad14 strain (AID 159);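 further: 0% = growth of vehicle-treated control cultures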; conditions: S. cerevisiae rad14 strain growth inhibition, active compounds read high
Method in brief: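 DNA repair-defective yeast, compound-exposed; % growth inhibition derived by comparison with vehicle-treated controls.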

[8] = NCI Yeast Anticancer Drug Screen. Data for the sgs1 mgt1 strain (AID 161);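 further: 0% = growth of cultures given vehicle only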; conditions: S. cerevisiae sgs1 mgt1 strain, active compounds read high
Method in brief: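 Mutant yeast exposed to compound; growth scored against vehicle-only wells.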

[9] = NCI Yeast Anticancer Drug Screen. Data for the CLN2oe strain (AID 163);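 further: 0% = growth of vehicle-only control cultures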; conditions: S. cerevisiae CLN2oe strain, active compounds read high
Method in brief: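 Strain altered in cell-cycle control, incubated with compound; growth compared to solvent-treated controls.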

[10] = NCI Yeast Anticancer Drug Screen. Data for the cln2 rad14 strain (AID 165);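 further: 0% = growth equal to vehicle treated cultures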; conditions: S. cerevisiae cln2 rad14 strain, active compounds read high
Method in brief: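 The screen exposed genetically defined yeast (cln2 rad14) to test compounds and scored growth inhibition relative to vehicle-treated controls.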

[11] = NCI Yeast Anticancer Drug Screen. Data for the bub3 strain (AID 167); conditions: S. cerevisiae bub3 mutant strain, active compounds read high
Method in brief: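 In this screen, a yeast mutant lacking normal mitotic checkpoint function is challenged with compound. Relative growth versus vehicle gives the inhibition value.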

[12] = NCI Yeast Anticancer Drug Screen. Data for the wt2 strain (AID 169);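 further: 0% = growth of vehicle-treated yeast cultures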; conditions: S. cerevisiae wt2 strain growth inhibition, active compounds read high
Method in brief: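 Steps: yeast strain treated with compound; growth recorded; inhibition calculated relative to cultures given vehicle alone.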

[13] = NCI Yeast Anticancer Drug Screen. Data for the mlh1 strain (AID 171);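 further: 0% = growth of vehicle-treated control cultures of the same strain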; conditions: S. cerevisiae mlh1 strain growth inhibition, active compounds read high
Method in brief: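 Yeast screen: mutant strain plus compound, growth scored against vehicle control wells.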

[14] = NCI Yeast Anticancer Drug Screen. Data for the sgs1 strain (AID 173);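 further: 0% = growth of vehicle-only control cultures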; conditions: S. cerevisiae sgs1 mutant, active compounds read high
Method in brief: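 Inhibition of yeast growth served as the measure. The mutant strain was treated with each compound, and growth was normalised to cultures receiving vehicle alone.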

[15] = NCI Yeast Anticancer Drug Screen. Data for the mlh1 rad18 strain (AID 175); conditions: S. cerevisiae mlh1 rad18 strain growth inhibition, active compounds read high
Method in brief: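 Compound-treated yeast growth, normalised to vehicle controls. Strain bears defined DNA repair mutations.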

[16] = NCI Yeast Anticancer Drug Screen. Data for the rad18 strain (AID 177); conditions: S. cerevisiae rad18 mutant growth inhibition, active compounds read high
Method in brief: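 Inhibition values reflect reduced yeast growth compared with vehicle-treated controls, using a strain engineered with a DNA damage repair defect.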

[17] = at 5.0 µM (retest, dose inferred, filed as 0.5)
[18] = at 50.0 µM (retest, dose inferred, filed as 5.0)

Measured: growth inhibition

CO[C@H]1C[C@](C)(O)Cc2cc3c(c(O)c21)C(=O)c1c(O)cc2c(c1C3=O)O[C@@H]1O[C@@]2(C)[C@H](O)[C@@H](N(C)C)[C@@H]1O
active: [1]; at 100.0 µM 87% | [5]; at 33.0 µM 72% | [5]; [18] 75% | [5]; at 100.0 µM 85% | [15]; at 50.0 µM 73.2%
inactive: [1]; at 1.2 µM -22% | [1]; at 3.7 µM -13% | [1]; at 11.0 µM 5% | [1]; at 33.0 µM 60% | [2]; at 1.2 µM -38% | [2]; at 3.7 µM -38% | [2]; at 11.0 µM -39% | [2]; at 33.0 µM -44% | [2]; at 100.0 µM -37% | [3]; at 1.2 µM -28% | [3]; at 3.7 µM -5% | [3]; at 11.0 µM -9% | [3]; at 33.0 µM -12% | [3]; at 100.0 µM 33% | [4]; at 1.2 µM -28% | [4]; at 3.7 µM -23% | [4]; at 11.0 µM -19% | [4]; at 33.0 µM -22% | [4]; at 100.0 µM -32% | [5]; at 1.2 µM -44% | [5]; at 3.7 µM -7% | [5]; [17] -11% | [5]; at 11.0 µM 17% | [5]; at 50.0 µM 20.9% | [6]; at 1.2 µM -19% | [6]; at 3.7 µM -7% | [6]; [17] -3% | [6]; at 11.0 µM -21% | [6]; at 33.0 µM -4% | [6]; [18] -11% | [6]; at 50.0 µM -11.2% | [6]; at 100.0 µM -6% | [7]; at 1.2 µM -32% | [7]; at 3.7 µM -44% | [7]; at 11.0 µM -63% | [7]; at 33.0 µM -53% | [7]; at 100.0 µM -51% | [8]; [17] -16% | [8]; [18] -1% | [8]; at 50.0 µM 14.3% | [9]; at 1.2 µM -11% | [9]; at 3.7 µM -29% | [9]; at 11.0 µM -8% | [9]; at 33.0 µM -14% | [9]; at 100.0 µM -33% | [10]; [17] 25% | [10]; [18] 31% | [10]; at 50.0 µM 21.9% | [11]; at 1.2 µM -15% | [11]; at 3.7 µM -11% | [11]; [17] -2% | [11]; at 11.0 µM -30% | [11]; at 33.0 µM -31% | [11]; [18] 15% | [11]; at 50.0 µM -10.6% | [11]; at 100.0 µM -20% | [12]; at 1.2 µM -19% | [12]; at 3.7 µM -21% | [12]; at 11.0 µM -26% | [12]; at 33.0 µM -19% | [12]; at 100.0 µM -12% | [13]; at 1.2 µM -42% | [13]; at 3.7 µM -38% | [13]; at 11.0 µM -14% | [13]; at 33.0 µM -36% | [13]; at 100.0 µM -22% | [14]; at 1.2 µM -28% | [14]; at 3.7 µM -28% | [14]; at 11.0 µM -24% | [14]; at 33.0 µM -7% | [14]; at 100.0 µM 2% | [15]; [17] -19% | [15]; [18] 0%

O=c1c2ccccc2ncn1COCc1ccccc1
inactive: [1]; at 1.2 µM -4% | [1]; at 3.7 µM 3% | [1]; at 11.0 µM -22% | [1]; at 33.0 µM -16% | [1]; at 100.0 µM 2% | [2]; at 1.2 µM -2% | [2]; at 3.7 µM -19% | [2]; at 11.0 µM -11% | [2]; at 33.0 µM -13% | [2]; at 100.0 µM 8% | [3]; at 1.2 µM -31% | [3]; at 3.7 µM -30% | [3]; at 11.0 µM -28% | [3]; at 33.0 µM -21% | [3]; at 100.0 µM 8% | [4]; at 1.2 µM -17% | [4]; at 3.7 µM -14% | [4]; at 11.0 µM -11% | [4]; at 33.0 µM 1% | [4]; at 100.0 µM 21% | [5]; at 1.2 µM -10% | [5]; at 3.7 µM 2% | [5]; [17] 14% | [5]; at 11.0 µM 3% | [5]; at 33.0 µM 9% | [5]; [18] 19% | [5]; at 50.0 µM 1.9% | [5]; at 100.0 µM 23% | [6]; at 1.2 µM -12% | [6]; at 3.7 µM -15% | [6]; [17] 14% | [6]; at 11.0 µM -11% | [6]; at 33.0 µM 2% | [6]; [18] 15% | [6]; at 50.0 µM -6.6% | [6]; at 100.0 µM 26% | [7]; at 1.2 µM -13% | [7]; at 3.7 µM 0% | [7]; at 11.0 µM -15% | [7]; at 33.0 µM -6% | [7]; at 100.0 µM 5% | [8]; [17] 13% | [8]; [18] 69% | [9]; at 1.2 µM -26% | [9]; at 3.7 µM -15% | [9]; at 11.0 µM -12% | [9]; at 33.0 µM -20% | [9]; at 100.0 µM -9% | [10]; [17] 12% | [10]; at 50.0 µM 52.4% | [11]; at 1.2 µM -20% | [11]; at 3.7 µM -18% | [11]; [17] 7% | [11]; at 11.0 µM -7% | [11]; at 33.0 µM 29% | [11]; at 100.0 µM 58% | [12]; at 1.2 µM -16% | [12]; at 3.7 µM -3% | [12]; at 11.0 µM -7% | [12]; at 33.0 µM -3% | [12]; at 100.0 µM 15% | [13]; at 1.2 µM 0% | [13]; at 3.7 µM 12% | [13]; at 11.0 µM -4% | [13]; at 33.0 µM 6% | [13]; at 100.0 µM 27% | [14]; at 1.2 µM -49% | [14]; at 3.7 µM -34% | [14]; at 11.0 µM -37% | [14]; at 33.0 µM -21% | [14]; at 100.0 µM -7% | [15]; [17] 18% | [15]; [18] 30% | [15]; at 50.0 µM -22.1% | [16]; at 1.2 µM -3% | [16]; at 3.7 µM -5% | [16]; at 11.0 µM 3% | [16]; at 33.0 µM 9% | [16]; at 100.0 µM 26%
active: [8]; at 50.0 µM 89.5% | [10]; [18] 75% | [11]; [18] 88% | [11]; at 50.0 µM 74.3%
